PubChem BioAssay AID624125 (The Scripps Research Institute Molecular Screening Center, 2012)
Among all 360,000 compounds or so, about 2,600 (0.72%) were called active. The sample as a whole holds a higher share of actives than the screen did. Unmarked numbers belong to inactive results.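 The calls were made as follows: active = inhibition above its plate's cutoff, the mean inhibition of sample wells plus 3 SD (cut at about 27% in these data); inactive = the rest.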

Molecular target: Muscarinic acetylcholine receptor M4 (Homo sapiens) (UniProt P08173)
Assay: CHRM4 blockers of acetylcholine calcium response – CHO cells, Fluo-8 calcium fluorescence, primary screen (AID 624125);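 also: 0% = acetylcholine EC80 with DMSO and 100% = DMSO without agonist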
Conditions: CHO-hM4 cells, ACh EC80, Fluo-8 calcium fluorescence; at 3 µM; hits give high values

Muscarinic acetylcholine receptor M4 (Homo sapiens), sequence (P08173 whole entry, looked up): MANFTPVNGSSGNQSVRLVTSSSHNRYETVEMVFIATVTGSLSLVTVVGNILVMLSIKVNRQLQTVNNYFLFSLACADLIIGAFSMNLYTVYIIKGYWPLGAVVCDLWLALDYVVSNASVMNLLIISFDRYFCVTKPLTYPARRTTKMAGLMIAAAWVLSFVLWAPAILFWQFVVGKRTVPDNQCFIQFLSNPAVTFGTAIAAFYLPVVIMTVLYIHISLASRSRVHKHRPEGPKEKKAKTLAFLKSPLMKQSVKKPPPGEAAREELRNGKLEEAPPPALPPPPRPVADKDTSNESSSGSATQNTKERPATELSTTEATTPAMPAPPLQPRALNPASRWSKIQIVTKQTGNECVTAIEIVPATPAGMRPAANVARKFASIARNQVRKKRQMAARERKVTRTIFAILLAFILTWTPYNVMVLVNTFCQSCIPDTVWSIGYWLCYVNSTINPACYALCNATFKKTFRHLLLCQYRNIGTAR

| SMILES | inhibition |
| --- | --- |
| O=C(NCCCc1ccccc1)c1cc(COc2c(F)cccc2F)on1 | -4.04% |
| O=C(Nc1ccc2c(c1)OCCO2)C(C1CC1)N1CCC(Cc2ccccc2)CC1 (stereo unspecified) | 28.2% (active) |
| CCNC(=S)N(CCN(CC)CC)Cc1cc2cc3c(cc2[nH]c1=O)OCO3 | 1.79% |
| O=C(c1cc(COc2c(F)cccc2F)on1)N1CCSCC1 | 8.34% |
| COC(=O)c1ccccc1NC(=O)C1CC(=O)N(c2ccc(OC)cc2)C1 (stereo unspecified) | -8.44% |
| Cc1sc2ncnc(N3CCC(C(=O)NNC(=O)c4ccc(F)cc4)CC3)c2c1C | -17.4% |
| COc1ccc(S(=O)(=O)N2CCN(c3cnccn3)CC2)cc1 | 5.44% |
| CCC(Oc1ccccc1)C(=O)NCc1cccnc1 (stereo unspecified) | -2.11% |
| CC1(C)C[C@H]2C3=CCC4[C@@]5(C)CC[C@H](O)[C@](C)(CO)C5CC[C@@]4(C)[C@]3(C)C[C@@H](O)[C@@]2(CO)[C@@H](O)[C@@H]1O (stereo partly specified) | -13.3% |
| CCOc1ccc(NS(=O)(=O)c2ccc(C(=O)NCC(c3ccccc3OC)N3CCCC3)cc2)cc1 (stereo unspecified) | 40.8% (active) |
| O=C(OCc1nnc(-c2ccccc2)o1)c1ccc2c(c1)C(=O)N(CCc1ccccc1)C2=O | -2.43% |
| Cc1cc(C)nc(NS(=O)(=O)c2ccc(N3C(=O)C4CCCCC4C3=O)cc2)n1 (stereo unspecified) | -3.19% |
| Nc1nc(NCc2ccccc2)n(-c2ccccc2)n1 | -15.7% |
| COc1ccccc1C1SCCN1C(=O)c1ccc([N+](=O)[O-])cc1 (stereo unspecified) | 57% (active) |
| CCC1CCC/C1=N\NC(=O)c1ccc(Cl)cc1 (stereo unspecified) | 6.05% |
| CS(=O)(=O)N(Cc1ccc(Cl)cc1)c1ccc(C(=O)NCCSCc2ccco2)cc1 | 13.9% |
| O=[N+]([O-])/C=C/c1ccc2c(ccn2Cc2ccccc2)c1 | 51% (active) |
| COc1ccc(C(=O)O)cc1S(=O)(=O)NCc1cccnc1 | -5.56% |
| CCOC(=O)CSc1nnc(NC(=O)C2CC(=O)N(c3ccc(F)cc3)C2)s1 (stereo unspecified) | 5.76% |

| SMILES | inhibition |
| --- | --- |
| COc1ccc(S(=O)(=O)NC2(C(F)(F)F)N=C3SCCN3C2=O)cc1 (stereo unspecified) | -9.21% |
| O=C1CC[C@@H](C(=O)N2CSC[C@@H]2C(=O)Nc2ccc(C(F)(F)F)cc2)N1 | -9.06% |
| O=C(CSCc1c(F)cccc1Cl)NCC1CCCO1 (stereo unspecified) | -3.01% |
| CC(=O)NC(C(=O)NCC(N)=O)C(C)C (stereo unspecified) | -7.93% |
| CCN(CC)c1ccc(/C=N/NC(=O)c2cnccn2)c(O)c1 | 33.1% (active) |
| NC(=O)c1cc(S(=O)(=O)NCCCc2ccco2)cs1 | 3.61% |
| CCNS(=O)(=O)c1ccc(NC(=O)c2cncc(Br)c2)cc1 | -2.17% |
| CN(Cc1cc2cc(F)ccc2[nH]1)Cc1nc(-c2cnccn2)no1 | -8.36% |
| O=C(NCCc1ccccc1)c1ccc2c(c1)N(Cc1ccccc1)CCS2 | 35% (active) |
| CCCOc1ccccc1C(=O)NCCCC(=O)O | -1.85% |
| Cc1ccc(S(=O)(=O)N2CCCC(C(=O)N3CCN(C)CC3)C2)cc1 (stereo unspecified) | 11.1% |
| Cc1cc(=O)oc2c3c(cc(OCC(=O)N[C@H](C(=O)O)c4ccccc4)c12)OC(C)(C)CC3 | -5.66% |
| COc1cccc(CNn2cn[nH]c2=S)c1OCc1ccccc1 | -1.76% |
| O=C(O)C(c1ccccc1)C1(O)CCCCC1 (stereo unspecified) | -13.2% |
| O=C(c1ccccn1)c1ncc(C(F)(F)F)cc1Cl | 9.21% |
| CCCCN(C)c1ccc([N+](=O)[O-])cc1 | 12.1% |
| N/C(=N\OC(=O)Nc1ccc(Cl)c(Cl)c1)c1ncc(C(F)(F)F)cc1Cl | 27% (active) |
| CCOC(=O)[C@H]1[C@H]2COc3ccccc3[C@@H]2N2C(=O)CN(Cc3ccccc3)C(=O)[C@@]12C | -1.92% |
| CCOC(=O)N1CCN(C(=O)c2cn(C)c3ccc(S(=O)(=O)N4CCCC4)cc3c2=O)CC1 | 58.7% (active) |

| SMILES | inhibition |
| --- | --- |
| CCN(CC)c1ccc(NC(=O)c2ccc(Cl)nc2)cc1 | 1.79% |
| CCOC(=O)C1=CC[C@@H](c2ccccc2)N(S(=O)(=O)c2ccc(C)cc2)[C@H]1c1ccc(CC)cc1 | -16.5% |
| CCC(C)NCCOCCOc1ccc(Br)cc1C (stereo unspecified) | 6.84% |
| CCc1ccc(S(=O)(=O)NCC(O)COc2ccc(OC)cc2)cc1 (stereo unspecified) | -13% |
| CSc1nc2nc(-c3cccc(C(F)(F)F)c3)ccn2n1 | -1.52% |
| COCCn1c(C)cc(C(=O)CN2c3cccc4cccc(c34)S2(=O)=O)c1C | -7.15% |
| O=C(Nc1ccc(F)cc1)c1cc2c(s1)CCCC2 | 1.82% |
| CCOC(=O)CCCCCC(=O)Nc1ccc2c(c1)CC(=O)N([C@@H](C)CO)C[C@H](C)[C@@H](CN(C)Cc1ccccc1)O2 | -3.74% |
| Cc1ccc(C)c(N2CCN(C(=O)CCCCCn3c(=S)[nH]c4ccc(N5CCOCC5)cc4c3=O)CC2)c1 | 33.6% (active) |
| CCOCCCN1C(=O)CN(C2CCCCC2)C(=O)C1c1ccc(OCC)c(OC)c1 (stereo unspecified) | 5.54% |
| CC(=O)N1CCc2c(sc(NC(=O)CCS(=O)(=O)c3ccc(C)cc3)c2C(N)=O)C1 | -0.18% |
| CN(CC1CCCN(CCc2cccc(C(F)(F)F)c2)C1)C(=O)c1ccc2nc[nH]c2c1 (stereo unspecified) | 41% (active) |
| c1ccc2c(C[n+]3csc4ccccc43)cccc2c1 | 30.1% (active) |
| CN(O)C(=S)c1ccccc1 | 31.7% (active) |
| O=C(Cc1ccc(Cl)cc1)NC(=S)Nc1ccccc1O | 59% (active) |
| Cc1cc(=O)[nH]c(Nc2cccc(Br)c2)n1 | 4.17% |
| O=C(NNC(=O)C1C2CCC(C2)C1C(=O)O)c1ccc(Cl)cc1 (stereo unspecified) | 2.59% |
| Cc1ccc(CNC(=O)Cn2cnc(S(=O)(=O)N3CCCCC3)c2)o1 | -2.52% |
